Only some compounds are listed: those with a hit (about 3.1% of all), similar ones and a draw of the others.
SSB-PriA inh: inhibitors of Klebsiella pneumoniae PriA binding to SSB C-terminal tail | AlphaScreen SSBct-PriA binding, biotinylated peptide | AID 1272365 | 0.6% of 430,000 active | inhibition, % at 33 µM; in the data active means inhibition mostly above about 37%, no sharp cut-off; inactive means mostly below about 20%
Bead autofluor: flagged as autofluorescent in microsphere protease counterscreen | 3.1% of 360,000 active | AID 624483 | fluorescence intensity (test concentration not listed) | compound autofluorescence counterscreen, microsphere flow cytometry; stronger effect = higher value; in the data active means fluorescence intensity above about 16000; inconclusive means no clear call, values can overlap the other calls
Anthrax LF inh2: blocks Bacillus anthracis lethal factor protease. AID 588501. 0.12% of 360,000 active. inhibition, % at 10 µM. multiplex microsphere protease cleavage assay, LF
BoNT-A LC inh2: blocks Botulinum neurotoxin A light chain protease. multiplex microsphere protease substrate cleavage, flow cytometry. inhibition, % at 10 µM. 0.17% of 360,000 active. AID 588499
BoNT F protease: inhibitors of Botulinum neurotoxin F light chain protease; 0.22% of 360,000 active; AID 588497; inhibition, % at 10 µM; Multiplex microsphere protease cleavage assay, flow cytometry; in the data active means inhibition above about 35%, passing the limit was not always enough; inconclusive means no clear call, values can overlap the other calls
Numbers stand for hits; – = inactive; ? = inconclusive; · = no result shown. Unless noted, no stated cut-off is given here; in the data, active means inhibition above about 30%; inconclusive means no clear call, values can overlap the other calls; inactive means below that.

SMILES | SSB-PriA inh | Bead autofluor | Anthrax LF inh2 | BoNT-A LC inh2 | BoNT F protease
COC(=O)c1[nH]c2ccc(C)cc2c1NC(=O)CCN1CCN(Cc2ccc3c(c2)OCO3)CC1 | – | 22086 | – | – | –
COc1ccc(Br)cc1C1NC(=O)NC1=O (stereo unspecified) | 47.0 | · | · | · | ·
C=CCn1c(CNC(=O)c2ccco2)nnc1SCC(=O)c1ccc(F)cc1 | – | – | – | – | –
COC(=O)Nc1sc2c(c1C(=O)NCc1ccco1)CCC2 | – | 20826 | – | ? | –
CCCCc1c(O)nc(N2CCN(Cc3ccccc3)CC2)[nH]c1=O | – | 21940 | – | – | –
O=C(Nc1ccon1)c1cccc(S(=O)(=O)N2CCCCCC2)c1 | – | – | – | – | –
CC1CCN(c2nccnc2Oc2ccc(C(=O)N3CCN(C(=O)c4ccco4)CC3)cc2)CC1 | – | · | · | · | ·
COc1cccc2cc(-c3nnc(NC(=O)c4nc5ccccc5s4)o3)oc12 | – | · | · | · | ·
COc1ccccc1Nc1nc(N)nc(CN2CCN(c3ccccc3)CC2)n1 | – | 21394 | – | – | –
CCOC(=O)CSc1nnc(CNC(=O)c2cc(OCC)c(OCC)c(OCC)c2)n1C | – | 23875 | – | – | –
COc1ccc(CSc2cccc3cccnc23)cc1[N+](=O)[O-] | 45 | – | – | – | –
Nc1nc(-c2ccccc2)nn1C(=O)Cc1ccccc1 | – | – | – | – | –
CCOC(=O)C(C)NC(=O)CCc1nnc2ccc(N3CCC(C)CC3)nn12 (stereo unspecified) | – | – | – | – | 37
COc1ccc(Cn2c(=S)[nH]c3cc(OC)c(OC)cc3c2=O)cc1 | – | – | – | – | –
CS(=O)(=O)N(CC(=O)Nc1ccccc1C(=O)NCc1ccco1)c1ccc2c(c1)OCCO2 | – | 23961 | – | – | –
CN1CCc2c(sc3c2C(=O)NC(c2ccco2)N3)C1 (stereo unspecified) | – | 18769 | – | – | –
CC(C)C1Cc2c(sc3ncnc(NN)c23)CO1 (stereo unspecified) | 46 | – | – | – | –
CCOCC(=O)NC[C@H]1CN(c2ccc(Cl)c(Cl)c2)C(=O)O1 | – | · | · | · | ·
O=S(=O)(Nc1c(S(=O)(=O)c2ccccc2)c2nc3ccccc3nc2n1C1CCCCC1)c1ccccc1 | 73 | – | – | – | –
Cc1csc(NC(=O)C2CCCN2C(=O)Oc2ccccc2)n1 (stereo unspecified) | – | 22986 | – | – | –
Cc1ccc(CC(NC(=O)c2ccccc2)C(=O)NCC(=O)O)cc1 (stereo unspecified) | – | 22985 | – | – | –
O=C(CS(=O)c1ccc(C(F)(F)F)cc1[N+](=O)[O-])Oc1ccc(Cl)cc1 (stereo unspecified) | – | 22500 | – | – | –
Cc1ccc(Nc2nc(N)nc(CN3CCN(c4ccccc4)CC3)n2)cc1Cl | – | 21461 | – | ? | –
CCCCn1c(NS(=O)(=O)c2ccccc2)c(S(=O)(=O)c2ccccc2)c2nc3ccccc3nc21 | 64 | · | · | · | ·
O=C(CN(Cc1cccs1)C(=O)CNS(=O)(=O)c1ccc(F)cc1)NCc1ccco1 | – | – | – | – | –
SMILES | SSB-PriA inh | Bead autofluor | Anthrax LF inh2 | BoNT-A LC inh2 | BoNT F protease
c1ccc2sc(NC3=NCN(Cc4ccc5c(c4)OCO5)CN3)nc2c1 | – | – | – | – | –
O=C(N[C@H](c1cccnc1)C1CCOCC1)c1cccc(OC(F)(F)F)c1 | – | · | · | · | ·
COc1ccccc1NCC(=O)N/N=C/c1cccnc1 | · | 23032 | – | – | –
CC(=O)Oc1cccc(-c2nc3ccccc3c(=O)o2)c1 | – | – | – | – | –
O=C(Cn1[nH]c(-c2ccc(F)cc2)cc1=O)Nc1ccc(Cl)cc1 | – | · | · | · | ·
O=C(Nc1ccc(C(F)(F)F)cc1)C1CCCN1S(=O)(=O)c1cccc2cccnc12 (stereo unspecified) | – | 16378 | – | – | –
CCC(=O)N1N=C(c2ccc(NS(C)(=O)=O)cc2)CC1c1ccc(C)cc1 (stereo unspecified) | – | 19251 | – | ? | –
COc1ccc(SCC2CCN(C(=O)c3ccc(Cl)s3)CC2)cc1 | – | · | · | · | ·
O=C1CCSC[C@@H](C(=O)NCCC2=CCCCC2)N1 | – | · | · | · | ·
COCCCn1c(N)c(C(=O)OCCOC)c2nc3ccccc3nc21 | – | – | – | – | –
Cc1cc(C(=O)Nc2sc3c(c2C#N)CCC(C)C3)cs1 (stereo unspecified) | – | 17096 | – | – | –
COc1ccccc1-[n+]1c(C)cc(/C=C2\Sc3ccccc3N2C)cc1C | · | – | 40.1 | 87.7 | –

Screening data: PubChem, several laboratories
